Data taken from PubChem BioAssay (NCATS).
Records with an inconclusive call do not appear. Calls of active or inactive are those of the source. Unless noted, calls come from the whole dose curve; as a rule, active = well fitted curve in the direction sought with a large enough effect; inconclusive = small, poorly fitted or top-dose-only effect, or another doubt; inactive = no such curve, though single readings can be large; an effect the other way counts as inactive or inconclusive.

Experiments:
[1] = Cellular Toxicity (caspase-3) HepG2 (AID 654);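 note: cells exposed to compound for 16 hours before reading; 0% = DMSO alone and 100% = caspase signal from 100 µM tamoxifen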
In short: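 Luminescent Caspase-Glo 3/7 readout after 16 hr compound exposure of human hepatocellular carcinoma HepG2 cells at 37 °C; qHTS concentration-response, normalized DMSO = 0%, 100 uM tamoxifen = 100%; AC50 by standard Hill equation.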

[2] = Cellular Toxicity (caspase-3) Jurkat (AID 655);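 note: cells exposed to compound for 16 h at 37 °C before reading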
In short: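 Caspase 3/7 activation is scored as increased luminescence in Jurkat cells cultured with compound for 16 hours in complete medium. AC50 values come from Hill fits of qHTS concentration-response data normalized to DMSO and 100 uM tamoxifen controls.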

[3] = Cellular Toxicity (caspase-3) HUV-EC-C (AID 656)
In short: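 Read-out: luminescence proportional to caspase 3/7 activity, measured 20 min after adding Caspase-Glo 3/7 reagent. Cells (HUV-EC-C) had received compound for 16 hr at 37°C. Increases relative to DMSO and 100 uM tamoxifen gave concentration-response AC50 values.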

[4] = Cellular Toxicity (caspase-3) SHSY5Y (AID 657)
In short: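 Cells plated and incubated 5 h at 37 °C, dosed over a concentration range, incubated 16 h, then given Caspase-Glo 3/7 reagent for 1 h at room temperature before luminescence reading. Staurosporine (10 uM) defined full stimulation.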

[5] = Cellular Toxicity (caspase-3) BJ (AID 658); conditions: Potency: caspase-3 activation;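 note: 0% = DMSO basal and 100% = 10 µM staurosporine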
In short: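 Plated BJ cells (1000/well) rested 5 hr, received compound for 16 hr at 37 °C, then Caspase-Glo 3/7 reagent for 1 hr at room temperature before luminescence reading.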

[6] = Cellular Toxicity (caspase-3) MRC-5 (AID 659); conditions: Potency: caspase-3 activation;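 note: 0% = DMSO basal and 100% = 10 µM staurosporine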
In short: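 Apoptosis readout in MRC-5 cells: luciferase light generated after caspase 3/7 cleaves a peptide-aminoluciferin substrate, measured post 16 hr compound incubation at 37 °C.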

[7] = Cellular Toxicity (caspase-3) Mesangial (AID 660); conditions: Potency: caspase-3 activation;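 note: cells exposed to compound for 16 h before the caspase read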
In short: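 Luminescent Caspase-Glo 3/7 readout (aminoluciferin substrate cleavage, 20 min RT) after 16 h compound exposure at 37 °C of normal human mesangial cells. Signal increase normalized between DMSO basal and 100 uM tamoxifen; Hill-equation AC50.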

[8] = Cellular Toxicity (caspase-3) SK-N-SH (AID 661);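 note: 0% = DMSO basal and 100% = 10 µM staurosporine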
In short: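 Luminescent Caspase-Glo 3/7 read-out after 16 hr compound exposure of SK-N-SH neuroblastoma cells at 37 °C. Signal increase normalized to DMSO (basal) and 10 uM staurosporine (100%); AC50 from Hill equation fits of qHTS concentration-response data.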

[9] = Cellular Toxicity (caspase-3) H-4-II-E (AID 663); conditions: H-4-II-E rat hepatoma, scaled: DMSO 0%, 100 µM tamoxifen 100%; at 92.2 µM (top of the series);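 note: cells exposed to compound for 16 hr before readout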
In short: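 Caspase 3/7 activation measured in H-4-II-E cells in complete culture medium after 16 hr treatment at 37 °C, using luciferase-coupled substrate readout; AC50 values come from Hill-equation fits of normalized concentration-response data.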

[10] = Cellular Toxicity (caspase-3) Hek293 (AID 664); conditions: HEK293 caspase-3 activation, DMSO = 0%, 100 µM tamoxifen = 100%; at 92.2 µM (top of the series);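 note: cells exposed to compound for 16 h at 37 °C before readout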
In short: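 Luminescent Caspase-Glo 3/7 readout (aminoluciferin release) in HEK293 cells after 16 h compound treatment, 37 °C. Normalization: DMSO = basal, 100 uM tamoxifen = 100% stimulation. Concentration-response fitted with standard Hill equation for AC50.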

[11] = Cellular Toxicity (caspase-3) Renal Proximal Tubule (AID 667); conditions: Potency: caspase-3 activation;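 note: cells exposed to compound for 16 hours at 37 °C before detection; 0% = DMSO basal and 100% = 10 µM staurosporine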
In short: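 In qHTS format, rat primary proximal tubule cells seeded at 1000 per well are exposed to compounds for 16 hours at 37 °C. An increase in Caspase-Glo 3/7 luminescence indicates caspase activation.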

[12] = target: Cytochrome P450 3A4 (Homo sapiens) (UniProt P08684); assay: qHTS Assay for Inhibitors and Substrates of Cytochrome P450 3A4 (AID 884); note: % is set by controls: 0 for no effect and ±100 for the full control effect; nearly all actives have a fitted effect of over 50% in size
Chain of Cytochrome P450 3A4 (Homo sapiens) (P08684 whole entry, looked up): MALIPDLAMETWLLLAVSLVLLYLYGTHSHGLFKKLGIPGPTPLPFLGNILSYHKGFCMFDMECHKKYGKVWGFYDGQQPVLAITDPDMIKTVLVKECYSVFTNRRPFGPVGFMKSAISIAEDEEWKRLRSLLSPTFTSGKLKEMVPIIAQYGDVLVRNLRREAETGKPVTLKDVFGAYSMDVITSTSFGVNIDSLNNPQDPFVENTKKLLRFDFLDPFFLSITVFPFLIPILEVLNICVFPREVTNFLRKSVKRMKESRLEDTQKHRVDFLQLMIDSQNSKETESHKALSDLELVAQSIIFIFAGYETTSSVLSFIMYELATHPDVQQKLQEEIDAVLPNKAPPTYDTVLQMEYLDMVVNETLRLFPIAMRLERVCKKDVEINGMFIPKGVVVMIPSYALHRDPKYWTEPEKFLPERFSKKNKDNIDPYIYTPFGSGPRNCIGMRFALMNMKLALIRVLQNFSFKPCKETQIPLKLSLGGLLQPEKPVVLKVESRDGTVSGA
In short: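 Luminescent readout of luciferin produced by CYP3A4 (20 nM) dealkylation of Luciferin-PPXE, 25 uM (its KM). NADPH-driven reaction ran 60 min at RT after 10 min compound preincubation; data scaled to 57 uM ketoconazole as 100% inhibition.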

[13] = Confirmation and Secondary Assay for Modulators of Hemoglobin Beta Chain Splicing at IVS2 654 locus (AID 910);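 note: per-well total GFP intensity by laser scanning cytometry after 2-day treatment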;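 note: potency is the fitted concentration of half-maximal effect; potency of activators that raise GFP signal by restoring correct splicing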
In short: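 HeLa cells stably carrying EGFP interrupted by mutant beta-globin IVS2-654 intron (CMV-driven) were treated with compound for 2 days at 37C; corrected splicing was scored as total peak GFP intensity per well (488 nm excitation, 500-520 nm emission).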

[14] = target: Cytochrome P450 2C9 (Homo sapiens) (UniProt P11712); assay: qHTS Assay for Inhibitors and Substrates of Cytochrome P450 2C9 (AID 883); note: % is set by controls: 0 for no effect and ±100 for the full control effect; nearly all actives have a fitted effect of over 60% in size
Chain of Cytochrome P450 2C9 (Homo sapiens) (P11712 whole entry, looked up): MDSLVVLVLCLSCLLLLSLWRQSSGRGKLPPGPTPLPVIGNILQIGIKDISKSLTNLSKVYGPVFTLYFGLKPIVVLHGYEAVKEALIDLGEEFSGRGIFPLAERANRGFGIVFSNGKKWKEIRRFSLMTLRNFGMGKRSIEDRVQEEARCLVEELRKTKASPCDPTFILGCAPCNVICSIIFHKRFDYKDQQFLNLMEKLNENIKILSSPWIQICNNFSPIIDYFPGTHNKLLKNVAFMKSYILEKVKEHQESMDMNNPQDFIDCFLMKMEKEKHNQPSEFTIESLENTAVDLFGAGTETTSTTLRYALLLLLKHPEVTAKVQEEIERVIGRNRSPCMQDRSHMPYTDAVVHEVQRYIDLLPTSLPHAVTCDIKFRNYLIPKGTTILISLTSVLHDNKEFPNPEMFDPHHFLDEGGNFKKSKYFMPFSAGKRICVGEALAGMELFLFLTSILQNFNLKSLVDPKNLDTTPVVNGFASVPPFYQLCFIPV
In short: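 A luminogenic readout tracked human CYP2C9 (10nM) converting deoxyluciferin (100uM, at KM) in 25mM KPO4 during 60 min at 37C with regenerated NADPH. Values normalized to 57uM sulphaphenazole as complete inhibition.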

[15] = target: Guanine nucleotide-binding protein G(i) subunit alpha-1 (Homo sapiens) (UniProt P63096); assay: qHTS Assay for Inhibitors of RGS12 GoLoco Motif Activity (Green Fluorophore) (AID 879);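 note: 0% = labeled peptide with Gαi1 and full inhibition = labeled peptide alone without protein; negative values mean loss of peptide binding seen as reduced polarization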
Chain of Guanine nucleotide-binding protein G(i) subunit alpha-1 (Homo sapiens) (P63096 whole entry, looked up): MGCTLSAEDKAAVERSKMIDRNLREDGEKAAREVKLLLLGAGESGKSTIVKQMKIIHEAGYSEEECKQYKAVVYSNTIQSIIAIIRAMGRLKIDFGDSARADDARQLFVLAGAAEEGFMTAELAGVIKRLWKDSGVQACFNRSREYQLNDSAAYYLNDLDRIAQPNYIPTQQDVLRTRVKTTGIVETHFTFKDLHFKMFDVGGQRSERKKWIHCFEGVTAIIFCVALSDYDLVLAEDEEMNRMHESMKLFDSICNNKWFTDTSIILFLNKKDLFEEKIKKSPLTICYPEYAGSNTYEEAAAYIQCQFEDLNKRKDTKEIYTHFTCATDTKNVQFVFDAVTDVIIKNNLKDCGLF
In short: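 A drop in FITC polarization marked displacement of the FITC-tagged RGS12 GoLoco peptide (10 nM) from Gαi1 (50 nM). Compounds were incubated 10 min at room temperature in Tris pH 7.5 buffer containing 150 mM NaCl, 0.1 mM GDP and 0.05% NP40; unlabeled peptide titration served as control.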

[16] = target: Cytochrome P450 3A4 (Homo sapiens) (UniProt P08684); assay: qHTS Assay for Activators of Cytochrome P450 3A4 (AID 885); note: nearly all actives have a fitted effect of over 65% in size
In short: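 Activators are scored by enhanced luminescence from CYP3A4 conversion of luciferin-PPXE (25uM, equal to KM) to luciferin, after 60 min at RT with an NADPH-regenerating system.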

[17] = qHTS Assay for Identification of Small Molecule Antagonists for NFkB Signaling Pathway (AID 895; active = well fitted inhibition curve with a large enough effect in the signal ratio, with a control signal flat, not every such curve was filed as active; the % refers to the signal ratio; note: potency is the fitted concentration of half-maximal effect)
In short: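 NFkB-bla ME-180 cervical carcinoma cells with beta-lactamase reporter under NFkB response element; compounds added, then TNF alpha at 10 pM final (EC50), 5 h at 37 C. LiveBLAzer substrate 2 h, room temperature; emission 460/530 nm at 405 nm excitation.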

[18] = target: Cytochrome P450 2D6 (Homo sapiens) (UniProt P10635); assay: qHTS Assay for Inhibitors and Substrates of Cytochrome P450 2D6 (AID 891);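 note: luciferin methyl ether substrate demethylated by CYP2D6 with NADPH regeneration; % is set by controls: 0 for no effect and ±100 for the full control effect; nearly all actives have a fitted effect of over 60% in size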
Chain of Cytochrome P450 2D6 (Homo sapiens) (P10635 whole entry, looked up): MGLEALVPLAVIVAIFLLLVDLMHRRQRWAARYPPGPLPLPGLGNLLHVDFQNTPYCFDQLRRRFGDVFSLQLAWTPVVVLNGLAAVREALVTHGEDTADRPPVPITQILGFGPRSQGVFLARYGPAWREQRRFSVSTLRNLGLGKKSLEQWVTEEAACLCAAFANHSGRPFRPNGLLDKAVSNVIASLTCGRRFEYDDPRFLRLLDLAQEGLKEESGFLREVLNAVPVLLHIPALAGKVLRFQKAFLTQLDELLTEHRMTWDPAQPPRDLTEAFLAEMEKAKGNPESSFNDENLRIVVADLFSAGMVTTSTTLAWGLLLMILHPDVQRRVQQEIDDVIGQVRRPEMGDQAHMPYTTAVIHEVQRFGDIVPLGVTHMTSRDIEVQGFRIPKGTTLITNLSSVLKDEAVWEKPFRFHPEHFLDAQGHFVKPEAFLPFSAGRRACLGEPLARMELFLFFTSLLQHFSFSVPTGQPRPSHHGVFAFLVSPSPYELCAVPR
In short: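 Luminescent read-out of luciferin formed by 5 nM human CYP2D6 demethylating 30 uM Luciferin-ME EGE (Km level) over 60 min at room temperature after NADPH regeneration addition. Data normalized to full inhibition by 1.43 uM quinidine.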

[19] = target: Cytochrome P450 2C19 (Homo sapiens) (UniProt P33261); assay: qHTS Assay for Inhibitors and Substrates of Cytochrome P450 2C19 (AID 899); note: potency is the fitted concentration of half-maximal effect; nearly all actives have a fitted effect of over 60% in size
Chain of Cytochrome P450 2C19 (Homo sapiens) (P33261 whole entry, looked up): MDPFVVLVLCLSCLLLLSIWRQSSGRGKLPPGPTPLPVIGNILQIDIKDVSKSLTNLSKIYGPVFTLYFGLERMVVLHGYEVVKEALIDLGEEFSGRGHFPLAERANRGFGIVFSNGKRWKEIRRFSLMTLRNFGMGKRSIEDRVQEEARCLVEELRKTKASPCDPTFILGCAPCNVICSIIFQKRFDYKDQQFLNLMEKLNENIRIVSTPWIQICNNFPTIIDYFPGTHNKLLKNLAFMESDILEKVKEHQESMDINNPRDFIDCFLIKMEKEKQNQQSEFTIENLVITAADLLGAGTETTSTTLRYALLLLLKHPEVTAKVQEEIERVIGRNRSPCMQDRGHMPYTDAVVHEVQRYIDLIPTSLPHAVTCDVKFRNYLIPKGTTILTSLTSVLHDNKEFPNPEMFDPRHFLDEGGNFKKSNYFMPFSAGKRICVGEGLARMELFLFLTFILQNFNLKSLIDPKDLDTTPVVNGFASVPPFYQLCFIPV
In short: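 NADPH-dependent conversion of Luciferin-H EGE (10uM, at KM) by 5nM enzyme in 50mM KPO4, 60 min at 37C following 10 min compound preincubation. Stopped with luciferin detection buffer; luminescence read after 20 min.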

[20] = qHTS Assay for Identification of Small Molecule Agonists for Hypoxia Response Element Signaling Pathway (AID 914; active = well fitted activation curve with a large enough effect in the signal ratio, with a control signal flat, not every such curve was filed as active; the % refers to the signal ratio; note: % of control where 0% means no effect); conditions: ME-180 (cervical carcinoma) HRE-bla reporter, beta-lactamase ratio, CoCl2, 17 h; stronger effect = higher value
In short: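 A beta-lactamase reporter under hypoxia response element control in ME-180 cells served as the system. Compound titrations plus EC50 CoCl2 ran 17 h at 37 degrees Celsius; AC50 values were fitted from %Activity.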

C[C@]12C=CC(=O)C=C1CC[C@@H]1[C@@H]2C(=O)C[C@@]2(C)[C@H]1CC[C@]2(O)C(=O)CO
inactive: Potency [1] | outcome [2] | outcome [3] | Potency [4] | Potency [5] | Potency [6] | Potency [7] | Potency [8] | caspase-3 activation [9] 0.264% | caspase-3 activation [10] -0.65% | Potency [11]

O=C(N[C@H](CO)[C@H](O)c1ccc([N+](=O)[O-])cc1)C(Cl)Cl
inactive: Potency [1] | outcome [2] | outcome [3] | Potency [4] | Potency [5] | Potency [6] | Potency [7] | Potency [8] | caspase-3 activation [9] 0.675% | caspase-3 activation [10] 1.63% | Potency [11]

Nc1nc(=S)c2[nH]cnc2[nH]1
inactive: outcome [12]
active: Potency [13] 31.6 µM

CCc1c2c(nc3ccc(OC(=O)N4CCC(N5CCCCC5)CC4)cc13)-c1cc3c(c(=O)n1C2)COC(=O)[C@]3(O)CC
inactive: outcome [12]

CCn1cc(C(=O)O)c(=O)c2cc(F)c(N3CCNCC3)nc21
inactive: outcome [14] | outcome [12] | Potency [13]

OCc1ccc(-c2nn(Cc3ccccc3)c3ccccc23)o1
inactive: outcome [15] | outcome [16]
active: Potency [17] 8.91 µM

O=c1oc2c(O)c(O)cc3c(=O)oc4c(O)c(O)cc1c4c23
active: Potency [19] 31.6 µM
inactive: outcome [12] | Potency [18] | Potency [13]

Cc1ccc(S(=O)(=O)N[C@@H](Cc2ccccc2)C(=O)CCl)cc1
inactive: outcome [15]

Cc1ncc([N+](=O)[O-])n1CCO
inactive: Potency [1] | outcome [2] | outcome [3] | Potency [4] | Potency [5] | Potency [6] | Potency [7] | Potency [8] | caspase-3 activation [9] 0.0502% | caspase-3 activation [10] -0.402% | Potency [11] | outcome [12] | Potency [13]

N=C(N)c1ccc(OCCCCCOc2ccc(C(=N)N)cc2)cc1
inactive: Potency [1] | outcome [2] | outcome [3] | Potency [4] | Potency [5] | Potency [6] | Potency [7] | Potency [8] | caspase-3 activation [9] 1.46% | caspase-3 activation [10] 3% | Potency [11] | Potency [13] | activation [20] 3.68%

COc1cc2ncnc(Nc3cccc(Cl)c3)c2cc1OC
active: Potency [17] 15.8 µM
inactive: outcome [15]

NC(N)=NC(N)=NCCc1ccccc1
inactive: Potency [1] | outcome [2] | outcome [3] | Potency [4] | Potency [5] | Potency [6] | Potency [7] | Potency [8] | caspase-3 activation [9] 0.291% | caspase-3 activation [10] -0.745% | Potency [11]
